# Rows were chosen to be rich in hits. Some 19% of all compounds tested hit in one or more screens of this group.
# TDP1 cell CPT: growth inhibition of DT40 Tdp1-/-;hTDP1 cells with camptothecin (screen for TDP1 inhibitors). Potency, µM (titrated, usually from 46.2 µM), for the others: top-dose activity change, negative = growth inhibition, hits mostly inhibitors. chicken DT40 Tdp1-/-;hTDP1 cells + 20 nM CPT, ATP luminescence, 48 h. AID 686979. hit rate 12% among 420,000; note: potency is the fitted concentration of half-maximal effect; nearly all actives have a fitted effect of over 55% in size
#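 Chicken DT40 Tdp1-/- cells stably complemented with human TDP1 were seeded at 400 cells/well in medium containing 20 nM camptothecin, exposed to pin-transferred compounds, and grown at 37 °C for at least 48 hr. Viability was read as ATP luminescence.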
# IL-1B inflam inh: inflammasome signaling inhibition, IL-1 beta readout; hit rate 4.7% among 360,000; THP-1 LPS/ATP IL-1B secretion, AlphaLISA, 16 h; stronger effect = lower value; activity change, % at 57.5 µM; in the data active = activity change below about -50%; inconclusive = mostly about -30% to -49%
#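 THP-1 cells pretreated 1 hr with compounds (up to 57.5 uM final), then stimulated with LPS (250 ng/mL final) plus ATP (1.25 mM final); secreted IL-1B measured by AlphaLISA after 16 hr, decreased signal indicating inhibition.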
# Giardia kill: kills Giardia lamblia; activity change, % at 7.66 µM, hits read low; hit rate 0.15% among 340,000; Giardia lamblia trophozoite viability; AID 540267; in the data active = activity change below about -80%; inconclusive = between about -30% and that limit;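 note: parasites exposed to compound for two days anaerobically before the ATP read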
#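 Viability, read as ATP luminescence: trophozoites at 100 cells/well, compound added, 48 hrs anaerobic at 37 deg C, then 15-30 min room-temperature development before reading.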
# DT40 TDP1 no CPT: qHTS for Inhibitors of human tyrosyl-DNA phosphodiesterase 1 (TDP1): qHTS in cells in absence of CPT. AID 686978, 2013. hit rate 15% among 420,000. Potency, µM (top dose mostly 46.2 µM), inactives show at the top dose activity change, negative = growth inhibition, actives largely listed as inhibitors. DT40 Tdp1-/- hTDP1 cells, no CPT, ATP luminescence, 48 h; note: potency is the fitted concentration of half-maximal effect; nearly all actives have a fitted effect of over 55% in size
#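 Growth kinetics read by CellTiter-Glo luminescence after ≥48 hr at 37 °C. Cells: DT40 Tdp1-/- stably carrying human TDP1, 400 per well, compound exposure in the absence of CPT (DMSO vehicle).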
# TDP1 inh: inhibitors of human tyrosyl-DNA phosphodiesterase TDP1 | Q9NUW8 | recombinant TDP1, AlphaScreen DNA substrate cleavage | Potency, µM (titrated, usually from 130 µM), for inactives: top-dose activity change, negative = inhibition, most hits filed as inhibitors | hit rate 0.28% among 350,000 | AID 485290; note: potency is the fitted concentration of half-maximal effect; nearly all actives have a fitted effect of over 40% in size
# Target sequence (Q9NUW8 whole entry, looked up): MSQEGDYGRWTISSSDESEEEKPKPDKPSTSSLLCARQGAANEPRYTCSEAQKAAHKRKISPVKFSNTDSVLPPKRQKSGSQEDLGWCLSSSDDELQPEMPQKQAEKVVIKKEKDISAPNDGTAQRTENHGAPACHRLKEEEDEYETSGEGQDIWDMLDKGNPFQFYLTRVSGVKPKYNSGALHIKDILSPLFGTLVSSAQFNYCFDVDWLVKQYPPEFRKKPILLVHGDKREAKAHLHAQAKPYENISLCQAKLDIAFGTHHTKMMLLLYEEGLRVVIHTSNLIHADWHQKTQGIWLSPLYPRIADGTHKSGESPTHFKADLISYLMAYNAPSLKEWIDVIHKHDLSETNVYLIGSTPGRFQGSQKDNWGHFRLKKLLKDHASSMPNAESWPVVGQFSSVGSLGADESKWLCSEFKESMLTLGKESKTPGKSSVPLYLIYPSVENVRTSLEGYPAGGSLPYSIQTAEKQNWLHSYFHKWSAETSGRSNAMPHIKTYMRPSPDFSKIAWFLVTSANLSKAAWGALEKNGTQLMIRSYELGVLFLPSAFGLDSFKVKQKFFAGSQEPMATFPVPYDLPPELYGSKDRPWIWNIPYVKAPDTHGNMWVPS
#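 Steps: enzyme plus compound, 15 min RT; add biotin/phosphotyrosine-FITC oligonucleotide (15 nM final), react 5 min; add donor/acceptor beads (10 ug/ml final), 10 min; read AlphaScreen. Tdp1 at 1 nM final.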
# ELG1 DNA repair: inhibitors of ELG1-dependent DNA repair in HEK293T cells. AID 504467. Potency, µM (series often up to 46.1 µM), without a hit: at the highest dose activity change, negative = inhibition, usual class: inhibitors. HEK293T ELG1-luciferase reporter, luminescence, 16 h; DNA damage induced by 5-fluorouridine. hit rate 2.3% among 330,000; note: potency is the fitted concentration of half-maximal effect; nearly all actives have a fitted effect of over 55% in size
#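 Overnight (16 hr) co-exposure of 2,000 cells/well to 5-fluorouridine and compound at 37 °C preceded detection. Luciferase was quantified via ONE-Glo luminescence; loss of signal denotes inhibition.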
# The depositor's hits bear a star; ? = inconclusive; nt = no result given; [ ] = dose if it differs, or a comment. Unless noted, calls come from the whole dose curve; as a rule, active = well fitted curve in the direction sought with a large enough effect; inconclusive = small, poorly fitted or top-dose-only effect, or another doubt; inactive = no such curve, though single readings can be large; an effect the other way counts as inactive or inconclusive. % is set by controls: 0 for no effect and ±100 for the full control effect.
SMILES,TDP1 cell CPT,IL-1B inflam inh,Giardia kill,DT40 TDP1 no CPT,TDP1 inh,ELG1 DNA repair
COc1cccc(N2CCN(C(=O)C3CCN(S(=O)(=O)c4cccs4)CC3)CC2)c1,?,18,-2,13µM*,2%,-7%
COc1ccc(-c2c3c(nc4sc5c(=O)[nH]c(C)nc5c24)CCC3)cc1,?,61,-4,?,7%,-28%
CCN1C(=O)N[C@@H](CCc2ccccc2)[C@H](C(=O)OC)[C@H]1C,12%,1,-2,-5%,4%[12.3 µM],nt
CCOC(=O)c1sc(/N=C/c2ccc(O)cc2O)cc1C,-2%,-14,0,-20%,1%,27%
Cc1cccc(Nc2nc3c(s2)CCCC3)c1,23µM*,-5,20,18µM*,2%,?
CN1CCN(NC(=O)c2cc(-c3cccc(Cl)c3)nc3ccccc23)CC1,12µM*,?,-13,10µM*,-1%,9%
COc1cc(NS(=O)(=O)c2ccc(N)cc2)nc(C)n1,1%,nt,nt,8%,nt,nt
O=C(C[n+]1ccncc1)c1cccc([N+](=O)[O-])c1,?,nt,nt,-18%,nt,nt
Cc1cccc(NC(=O)Cn2cnc3c(oc4ccccc43)c2=O)c1C,?,9,17,?,-7%,-12%
CC1(C(=O)OCC(=O)Nc2ccc3ccccc3c2)CC1(Cl)Cl (stereo not drawn),?,-97*,3,?,-13%,-8%
CN(C)c1ccc(NC(=O)Nc2ccc3c(c2)c(=O)n(C)n3-c2ccccc2)cc1,?,-24,nt,21µM*,nt,nt
O=C1CCCN1c1ccc(S(=O)(=O)Oc2ccc(Cl)cc2)cc1[N+](=O)[O-],21µM*,-6,?,21µM*,-2%,-11%
O=[N+]([O-])c1cc(Cl)ccc1Oc1ccc(-c2nnco2)cc1,-7%,0,-5,-14%,5%,11%
Cc1ccc(C(=O)O)cc1-c1ccc(C=C2C(=O)c3ccccc3C2=O)o1,9%,10,-4,-2%,-2%,-5%
Cc1ccc(C)c(-c2cc(C(=O)NN3CCOCC3)c3ccccc3n2)c1,-7%,15,-8,?,-3%,5%
COc1ccccc1Nc1nc(N(C)c2ccccc2)nc(N)c1[N+](=O)[O-],2%,14,?,?,nt,7%
Cc1ccc(S(=O)(=O)Oc2ccccc2-c2ccccc2)cc1,16µM*,45,-15,13µM*,nt,nt
CCOC(=O)C1(Cc2ccc(OC)cc2)CCN(C(=O)c2cc(C)nn2C)CC1,23µM*,22,6,18µM*,2%,?
Cc1nc2c(cnn2-c2ccccc2Cl)c(=O)n1-c1ccc(N2CCC(C)CC2)cc1,16µM*,?,17,?,1%,16µM*
O=C1c2cc(Cl)ccc2OC2(CCNCC2)C12CC(c1ccc(Cl)cc1)=NO2 (stereo not drawn),18µM*,?,-1,18µM*,?,14%
COC(=O)C1(CC2CC(c3ccncc3)=NO2)CCN(C(=O)OC(C)(C)C)CC1 (stereo not drawn),?,8,?,21µM*,0%,4%
CCOc1cccc(/C=N/NC(=O)c2cc(C3CC3)[nH]n2)c1O,?,94,-1,23µM*,0%,2.6µM*
Cc1ccc(SCC(=O)Nc2ccc(F)cc2[N+](=O)[O-])cc1C,22%,15,5,-26%,8%,1%
COc1ccccc1CC(=O)N1CCN(c2ccc([N+](=O)[O-])cc2)CC1,15µM*,?,9,9.2µM*,-2%,?
O=C(COC(=O)c1nc(Cl)c(Cl)c(Cl)c1Cl)c1ccc[nH]1,?,-103*,-4,?,nt,?
SMILES,TDP1 cell CPT,IL-1B inflam inh,Giardia kill,DT40 TDP1 no CPT,TDP1 inh,ELG1 DNA repair
COc1ccccc1NS(=O)(=O)c1ccc(C(=O)N2CCCCCC2)cc1,18µM*,6,-11,13µM*,1%,?
COc1ccc(CNC(=O)C2CC(c3ccccc3C(F)(F)F)=NO2)cc1 (stereo not drawn),0%,-15,17,-10%,0%,19%
Cc1ccccc1OC(=O)CSc1nnc(-c2ccc(F)cc2)o1,-4%,nt,nt,7%,6%,nt
CN(Cc1ccccc1)C1CCNCC1,4%,-11,16,5%,nt,-15%
CC(C)c1ccccc1NC(=S)NC1CCN(Cc2ccccc2)CC1,?,?,-18,?,3%,-13%
COc1cc(Br)c(C2CC(=O)Nc3cc(OC)c(OC)c(OC)c32)cc1OC (stereo not drawn),4%,nt,nt,?,0%,nt
COc1ccc(C2CC(=O)N(C)c3ccccc3S2)cc1 (stereo not drawn),?,0,7,?,5%,?
COc1cc2ccccc2cc1C(=O)N(CCN(C)C)c1nc2c(OC)ccc(OC)c2s1,?,-53*,-5,?,15%,-10%
O=C(NNC(=O)C1CC1)c1cc(Br)c(Br)s1,-26%,-8,-7,14%,2%,5%
O=C(Nc1ccccc1C(=O)NCc1ccccc1)C1=CSCCO1,-8%,-1,26,-28%,3%,11%
CCOC(=O)N1CCC(n2c(SCC(=O)N3CCCC3)nc3ccccc3c2=O)CC1,23µM*,19,-16,18µM*,8%,-3%
O=C1COc2ccc(C(=O)CSc3nnc(Cc4cccs4)n3-c3ccc(Cl)cc3)cc2N1,18µM*,0,8,18µM*,5%,?
CCOC(=O)C1=C(C)NC(C)=C(C(=O)OCC)C1c1ccc(OC)c(OC)c1,?,-3,nt,?,nt,nt
Cn1c(/C=C/c2ccc(Br)cc2)nc2ccccc2c1=O,?,-14,?,18µM*,nt,?
